# In PubChem BioAssay AID743143 (Broad Institute, 2013):
# Results with a measured potency or affinity are listed apart. Unmarked numbers belong to inactive results.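 Rule for the calls: active = falling signal curve whose fitted half-maximal dose lies at or below the top valid tested dose; inconclusive = flat fit showing 30 to 70% loss, or poor fit; inactive = rising signal, flat within 30%, or half-maximal dose above top.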
# Experiment: viability reduction in hepatoma cells – cell-based, ATP luminescence, dry powder, Set4, cytotoxicity control, dose response (AID 743143)
# Conditions: HepG2 viability, CellTiter-Glo ATP luminescence, 72 h; series mostly up to 26 µM; activity change, negative = cytotoxicity: at the top concentration
row,SMILES,"activity change, negative = cytotoxicity"
1,COc1ccc(C(=O)NCCC(=O)N[C@@H]2CCCc3ccccc32)cc1,-11.5%
2,O=C(CCNC(=O)c1ccc2c(c1)OC(F)(F)O2)N[C@@H]1CCCc2ccccc21,-0.347%
3,O=C(CCNC(=O)c1ccccc1Cl)NC1CCCc2ccccc21 (stereo not given),-8.4%
4,Cc1cccc(C(=O)NCCC(=O)NC2CCCc3ccccc32)c1 (stereo not given),10.8%
5,CC(C)(C)OC(=O)NCCC(=O)N[C@H]1CCCc2ccccc21,-10%
6,C[C@@H](NC(=O)CCNC(=O)c1ccc(Cl)cc1)c1ccccc1,-1.89%
7,O=C(CCNC(=O)c1ccc(Cl)cc1)N[C@@H]1CCc2ccccc21,10.8%
8,COc1ccccc1C(=O)NCCC(=O)NC1CCCc2ccccc21 (stereo not given),15.7%
9,N#Cc1ccc(C(=O)NCCC(=O)N[C@@H]2CCCc3ccccc32)cc1,-2.19%
10,O=C(CNC(=O)c1ccc(C(F)(F)F)cc1)N[C@@H]1CCCc2ccccc21,18.8%
11,O=C(CCCNC(=O)c1ccc(Cl)cc1)N[C@@H]1CCCc2ccccc21,0.579%
12,O=C(CCNC(=O)c1ccc(Cl)cc1)N[C@@H]1CCCc2ccccc21,-3.06%
13,Cc1ccc(C(=O)NCCC(=O)N[C@@H]2CCCc3ccccc32)cc1,-0.842%
14,O=C(CCNC(=O)c1ccc(OC(F)(F)F)cc1)N[C@@H]1CCCc2ccccc21,-18.2%
15,O=C(CCNC(=O)c1ccc(F)cc1)N[C@@H]1CCCc2ccccc21,10.7%
16,O=C(CCNC(=O)c1ccc(Cl)c(Cl)c1)N[C@@H]1CCCc2ccccc21,-13.4%
17,O=C(CNC(=O)c1ccc(OC(F)(F)F)cc1)N[C@@H]1CCCc2ccccc21,11.1%
18,O=C(CCNC(=O)c1ccc(Cl)cc1)NC1CCCc2ccccc21 (stereo not given),-25.1%
19,COc1ccccc1C(C)NC(=O)CCNC(=O)c1ccc(Cl)cc1 (stereo not given),17.3%
20,CC(NC(=O)CCNC(=O)c1ccc(Cl)cc1)c1ccc(F)cc1 (stereo not given),-1.19%

row,SMILES,"activity change, negative = cytotoxicity"
1,O=C(CCCNC(=O)c1ccc(OC(F)(F)F)cc1)N[C@@H]1CCCc2ccccc21,-5.35%
2,O=C(CCNC(=O)c1ccc(Cl)cc1)N[C@H]1CCCc2ccccc21,-7.67%
3,CN(C(=O)CCNC(=O)c1ccc(F)cc1F)C1CCCc2ccccc21 (stereo not given),17.2%
4,O=C(CNC(=O)c1ccc(Cl)cc1)N[C@@H]1CCCc2ccccc21,1.92%
5,O=C(CCNC(=O)c1ccccc1)N[C@@H]1CCCc2ccccc21,5.01%
6,NCCC(=O)N[C@@H]1CCCc2ccccc21,18.8%
7,CC(NC(=O)CCNC(=O)c1ccc(Cl)cc1)c1ccc2c(c1)OCO2 (stereo not given),1.46%
8,O=C(Cc1ccc(Cl)cc1)NCCC(=O)N[C@@H]1CCCc2ccccc21,7.64%
9,CC(C)(C)OC(=O)NCCC(=O)N[C@@H]1CCCc2ccccc21,30.2%
10,CC(CC(=O)N(C)C1CCCc2ccccc21)NC(=O)c1ccccc1 (stereo not given),-9.54%
11,O=C(CCNC(=O)c1ccc(C(F)(F)F)cc1)N[C@@H]1CCCc2ccccc21,-0.327%
12,CC(=O)NCCC(=O)N[C@@H]1CCCc2ccccc21,-4.47%
13,CC(CC(=O)NC1CCCc2ccccc21)NC(=O)c1ccccc1 (stereo not given),-8.93%
14,O=C(CCCNC(=O)c1ccc(C(F)(F)F)cc1)N[C@@H]1CCCc2ccccc21,-4.36%
15,CC(NC(=O)C1CCCN(C(=O)c2ccc(Cl)cc2)C1)c1ccccc1 (stereo not given),1.33%
16,O=C(NC1CCOc2ccccc21)C1CCCN(C(=O)c2ccc(Cl)cc2)C1 (stereo not given),-10.2%
17,O=C(NC1CCc2ccccc21)C1CCCN(C(=O)c2ccc(Cl)cc2)C1 (stereo not given),-6.73%
18,O=C(CCNC(=O)c1ccc(Cl)cc1)NC1CCCCC1,8.22%
19,O=C(CCNC(=O)c1cccc(Cl)c1)N[C@@H]1CCCc2ccccc21,0.415%
20,CC(c1ccccc1)N(C)C(=O)CCNC(=O)c1ccc(Cl)cc1 (stereo not given),20.6%
